Laboratory results from the supplement of paper PMC8728848.
The sample as a whole holds a higher share of the strongest signals than the screen did.

Assays:
Experiment in all cases: glycan array binding signal (z-score within array); higher = stronger binding
Details in all cases: glycan notation: IUPAC condensed, linker removed
[1] = molecular target: Fuc(a1-2)Gal(b1-3)GlcNAc(b1-2)Man(a1-3)[Fuc(a1-2)Gal(b1-3)GlcNAc(b1-2)Man(a1-6)]Man(b1-4)GlcNAc(b1-4)GlcNAc
How it was run: (§1)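 From the Consortium for Functional Glycomics database, 3228 arrays were curated, keeping only those whose protein sequence was available. Binding is given as a within-array Z-score averaged across arrays sharing a protein sequence and across linkers. Negative Z-scores can be read as non-binding.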

Fuc(a1-2)Gal(b1-4)Glc6S = molecular target: Fuc(a1-2)Gal(b1-4)Glc6S
How it was run: as §1

[2] = molecular target: Fuc(a1-2)Gal(b1-4)GlcNAc(b1-3)Gal(b1-4)GlcNAc
How it was run: as §1

[3] = molecular target: Fuc(a1-2)Gal(b1-4)GlcNAc(b1-3)GalNAc
How it was run: as §1

[4] = molecular target: Fuc(a1-2)Gal(b1-4)GlcNAc(b1-3)[Fuc(a1-2)Gal(b1-4)GlcNAc(b1-6)]GalNAc
How it was run: as §1

[5] = molecular target: Fuc(a1-2)Gal(b1-4)GlcNAc(b1-3)[Fuc(a1-3)[Gal(b1-4)]GlcNAc(b1-6)]Gal(b1-4)Glc
How it was run: as §1

[6] = molecular target: Fuc(a1-2)Gal6S(b1-3)GlcNAc6S
How it was run: as §1

Fuc(a1-2)Gal6S(b1-4)Glc = molecular target: Fuc(a1-2)Gal6S(b1-4)Glc
How it was run: as §1

Fuc(a1-2)[Gal(a1-3)]Gal = molecular target: Fuc(a1-2)[Gal(a1-3)]Gal
How it was run: as §1

[7] = molecular target: Fuc(a1-2)[GalNAc(a1-3)]Gal
How it was run: as §1

[8] = molecular target: Fuc(a1-2)[GalNAc(a1-3)]Gal(b1-3)GalNAc(a1-3)[Fuc(a1-2)]Gal(b1-4)GlcNAc
How it was run: as §1

[9] = molecular target: Fuc(a1-3)[Gal(b1-4)]GlcNAc(b1-3)Gal(b1-3)[Fuc(a1-4)]GlcNAc
How it was run: as §1

[10] = molecular target: Fuc(a1-3)[Gal(b1-4)]GlcNAc(b1-3)Gal(b1-4)[Fuc(a1-3)]GlcNAc
How it was run: as §1

[11] = molecular target: Fuc(a1-3)[Gal(b1-4)]GlcNAc(b1-6)GalNAc
How it was run: as §1

[12] = molecular target: Fuc(a1-3)[GalNAc(b1-4)]GlcNAc
How it was run: as §1

Gal(a1-2)Gal = molecular target: Gal(a1-2)Gal
How it was run: as §1

Gal(a1-3)Gal(b1-3)GlcNAc = molecular target: Gal(a1-3)Gal(b1-3)GlcNAc
How it was run: as §1

Gal(b1-3)Gal(b1-4)GlcNAc = molecular target: Gal(b1-3)Gal(b1-4)GlcNAc
How it was run: as §1

[13] = molecular target: Gal(b1-3)GlcNAc(b1-3)Gal(b1-3)GlcNAc
How it was run: as §1

[14] = molecular target: Gal(b1-3)GlcNAc(b1-3)Gal(b1-4)GlcNAc(b1-3)Gal(b1-4)GlcNAc(b1-2)[Gal(b1-3)GlcNAc(b1-3)Gal(b1-4)GlcNAc(b1-3)Gal(b1-4)GlcNAc(b1-6)]Man(a1-6)[Gal(b1-3)GlcNAc(b1-3)Gal(b1-4)GlcNAc(b1-3)Gal(b1-4)GlcNAc(b1-2)Man(a1-3)]Man(b1-4)GlcNAc(b1-4)[Fuc(a1-6)]GlcNAc
How it was run: as §1

[15] = molecular target: Gal(b1-3)[Fuc(a1-4)]GlcNAc(b1-2)Man
How it was run: as §1

[16] = molecular target: Gal(b1-3)[Fuc(a1-4)]GlcNAc(b1-2)Man(a1-3)[Gal(b1-3)[Fuc(a1-4)]GlcNAc(b1-2)Man(a1-6)]Man(b1-4)GlcNAc(b1-4)[Fuc(a1-6)]GlcNAc
How it was run: as §1

[17] = molecular target: Gal(b1-3)[Fuc(a1-4)]GlcNAc(b1-6)GalNAc
How it was run: as §1

[18] = molecular target: Gal(b1-3)[Neu5Ac(a2-6)]GlcNAc(b1-4)Gal(b1-4)Glc
How it was run: as §1

[19] = molecular target: Gal(b1-3)[Neu5Ac(b2-6)]GalNAc
How it was run: as §1

[20] = molecular target: Gal(b1-4)GlcNAc(b1-3)Gal(b1-4)Glc
How it was run: as §1

[21] = molecular target: Gal(b1-4)GlcNAc(b1-3)Gal(b1-4)GlcNAc(b1-3)Gal(b1-4)GlcNAc(b1-3)Gal(b1-4)GlcNAc(b1-3)Gal(b1-4)GlcNAc(b1-2)Man(a1-3)[Gal(b1-4)GlcNAc(b1-3)Gal(b1-4)GlcNAc(b1-3)Gal(b1-4)GlcNAc(b1-3)Gal(b1-4)GlcNAc(b1-3)Gal(b1-4)GlcNAc(b1-2)Man(a1-6)]Man(b1-4)GlcNAc(b1-4)GlcNAc
How it was run: as §1

B1: Tamarinin (protein)
chain: CDDSARAGNIVVYWGQGGSDNSEGSLKEACKSGHYNMIVLQQLIVYDDGRDPDLNLGAHCSDCTKLEEQIKYCQNKDIKILLQIGQVVPTQEDVKDVTKNLSEYLLKNFFSGKSGPLGEVYLNGIDIASVPEGNNLKFDELVEALNDSSTERRIYLSASPLCVYPDYYLNKAIQTEKLDFLFVQFFYQNPCIYTEGNPENLFEAMKTWTKNVPESMIFMALPATPNLDGYIPPRVLNKEILPAVSEASNFAGVMIFDRYFDRFRKYSSKIK
[1]
  glycan array binding signal (z-score): 0.79
Fuc(a1-2)Gal(b1-4)Glc6S
  glycan array binding signal (z-score): -0.241
[2]
  glycan array binding signal (z-score): -0.361
[3]
  glycan array binding signal (z-score): 0.146
[4]
  glycan array binding signal (z-score): 4.01
[5]
  glycan array binding signal (z-score): -0.458
[6]
  glycan array binding signal (z-score): 4.89
Fuc(a1-2)Gal6S(b1-4)Glc
  glycan array binding signal (z-score): -0.164
Fuc(a1-2)[Gal(a1-3)]Gal
  glycan array binding signal (z-score): -0.275
[7]
  glycan array binding signal (z-score): -0.388
[8]
  glycan array binding signal (z-score): -0.292
[9]
  glycan array binding signal (z-score): -0.377
[10]
  glycan array binding signal (z-score): 0.223
[11]
  glycan array binding signal (z-score): -0.129
[12]
  glycan array binding signal (z-score): -0.154
Gal(a1-2)Gal
  glycan array binding signal (z-score): -0.001
Gal(a1-3)Gal(b1-3)GlcNAc
  glycan array binding signal (z-score): -0.375
Gal(b1-3)Gal(b1-4)GlcNAc
  glycan array binding signal (z-score): 11.2
[13]
  glycan array binding signal (z-score): -0.135
[14]
  glycan array binding signal (z-score): 4.61
[15]
  glycan array binding signal (z-score): 1.45
[16]
  glycan array binding signal (z-score): 3.52
[17]
  glycan array binding signal (z-score): -0.371
[18]
  glycan array binding signal (z-score): 2.92
[19]
  glycan array binding signal (z-score): -0.455
[20]
  glycan array binding signal (z-score): 0.79
[21]
  glycan array binding signal (z-score): -0.24
